The subject of experiment [1] is Plasmodium falciparum Sir2 (PF13_0152, Sir2A). Kind of experiment: pfSir2 binders on small-molecule microarrays, primary screen, biochemical, small-molecule microarray, 635 nm fluorescence (AID 1098).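 Also: score merges spot fluorescence intensity with its signal-to-noise ratio.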 Conditions: small-molecule microarray binding, fluorescence 635 nm; higher = more signal.
The nature of experiment [2]: small-molecule microarray binders of probe aDKK1, primary screen, biochemical, biotinylated probe, 635/667 nm fluorescence (AID 1099).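 Also: score merges 667nm spot fluorescence with signal to noise across triplicate slides; reference of the scale not given here.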 To be noted: higher = more signal.
The nature of experiment [3]: small-molecule microarray binders of probe aCHRDL2, primary screen, biochemical, biotinylated probe, 635/667 nm fluorescence (AID 1100). Conditions: higher = more signal.
The nature of experiment [4]: splicing luciferase reporter signal modulators, primary screen, spliceosome inhibition project, cell-based, HEK293, splice +/- reporter (AID 1101).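 Also: HEK293 cells carrying a splicing-competent luciferase reporter gene; test concentration not given here.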 Conditions: luminescence, 24 h, higher = more signal, called active from +8 up or from −8 down. Background: A reporter such as luciferase makes a cellular process visible.
Experiment [5] concerns the target Fibroblast growth factor 10 (Homo sapiens) (UniProt O15520). The experiment is described as follows: FGF10 binders on small-molecule microarrays, primary screen, biochemical, small-molecule microarray, 635 nm fluorescence (AID 1102). To be noted: FGF10 binding, fluorescence 635 nm, higher = more signal.
The subject of experiment [6] is glycogen synthase kinase-3 (GSK3A per assay name; protocol says GSK3B). The experiment is described as follows: GSK3 binders on small-molecule microarrays, primary screen, biochemical, small-molecule microarray, 635 nm fluorescence, GSK3A (AID 1103). Also: the record names both GSK3A and GSK3B. To be noted: small-molecule microarray binding, fluorescence 635 nm; higher = more signal.
Experiment [7] addresses Epidermal growth factor receptor (Homo sapiens) (UniProt P00533). The experiment is described as follows: EGFR binders on small-molecule microarrays, primary screen, biochemical, small-molecule microarray, 635 nm fluorescence (AID 1104).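 Also: score merges 667 nm emission intensity with spot signal to noise over triplicate slides.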 To be noted: EGFR binding, higher = more signal.
For experiment [8], the target named is Follistatin-related protein 3 (Homo sapiens) (UniProt O95633). Kind of experiment: FSTL3 binders on small-molecule microarrays, primary screen, biochemical, small-molecule microarray, 635 nm fluorescence (AID 1105).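 Also: score merges emission near 667 nm and signal to noise per printed spot across three slides.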 Conditions: FSTL3 binding, higher = more signal.
Follistatin-related protein 3 (Homo sapiens), sequence (O95633 whole entry, looked up): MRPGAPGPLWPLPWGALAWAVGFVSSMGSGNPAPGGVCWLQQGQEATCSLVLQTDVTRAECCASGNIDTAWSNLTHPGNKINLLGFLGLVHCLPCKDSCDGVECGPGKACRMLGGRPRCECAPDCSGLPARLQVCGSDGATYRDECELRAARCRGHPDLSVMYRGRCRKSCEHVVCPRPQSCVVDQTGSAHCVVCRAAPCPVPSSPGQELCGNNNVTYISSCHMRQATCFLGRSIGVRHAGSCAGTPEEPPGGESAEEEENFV
Experiment [9] has as its target Dickkopf-related protein 1 (Homo sapiens) (UniProt O94907). The experiment is described as follows: DKK1 binders on small-molecule microarrays, primary screen, biochemical, small-molecule microarray, 635 nm fluorescence scan (AID 1106).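 Also: score merges emission near 667 nm with signal to noise over three replicate slides.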 Conditions: DKK1 binding, higher = more signal.
The test system of experiment [10] is Inhibin beta A chain (activin A). Kind of experiment: INHBA (activin A) binders on microarrays, primary screen, biochemical, small-molecule microarray, 635 nm fluorescence scan (AID 1107).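 Also: mouse activin A protein probed at 4.33 µg/mL on printed slides; score merges bound-protein fluorescence near 667 nm with spot signal-to-noise.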 Conditions: small-molecule microarray binding, higher = more signal.

Calls of active or inactive are those of the source.

Composite z-score and z-score data for 13 compounds are collected here from PubChem BioAssay.

Dickkopf-related protein 1 (Homo sapiens), sequence (O94907 whole entry, looked up): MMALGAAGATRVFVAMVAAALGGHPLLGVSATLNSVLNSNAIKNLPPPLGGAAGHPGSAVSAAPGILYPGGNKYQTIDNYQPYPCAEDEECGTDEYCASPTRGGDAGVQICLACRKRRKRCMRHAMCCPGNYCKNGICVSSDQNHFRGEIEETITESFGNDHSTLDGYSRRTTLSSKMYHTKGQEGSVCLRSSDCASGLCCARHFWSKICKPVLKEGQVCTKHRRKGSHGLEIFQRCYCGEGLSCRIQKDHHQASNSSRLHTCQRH
Fibroblast growth factor 10 (Homo sapiens), sequence (O15520 whole entry, looked up): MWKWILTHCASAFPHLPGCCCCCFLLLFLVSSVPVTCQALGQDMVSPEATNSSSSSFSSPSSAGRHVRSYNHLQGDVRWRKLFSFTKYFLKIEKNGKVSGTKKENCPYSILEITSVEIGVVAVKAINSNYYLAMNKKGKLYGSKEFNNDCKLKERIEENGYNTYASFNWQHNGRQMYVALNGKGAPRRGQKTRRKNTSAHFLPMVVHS
Epidermal growth factor receptor (Homo sapiens), sequence (P00533 whole entry, looked up): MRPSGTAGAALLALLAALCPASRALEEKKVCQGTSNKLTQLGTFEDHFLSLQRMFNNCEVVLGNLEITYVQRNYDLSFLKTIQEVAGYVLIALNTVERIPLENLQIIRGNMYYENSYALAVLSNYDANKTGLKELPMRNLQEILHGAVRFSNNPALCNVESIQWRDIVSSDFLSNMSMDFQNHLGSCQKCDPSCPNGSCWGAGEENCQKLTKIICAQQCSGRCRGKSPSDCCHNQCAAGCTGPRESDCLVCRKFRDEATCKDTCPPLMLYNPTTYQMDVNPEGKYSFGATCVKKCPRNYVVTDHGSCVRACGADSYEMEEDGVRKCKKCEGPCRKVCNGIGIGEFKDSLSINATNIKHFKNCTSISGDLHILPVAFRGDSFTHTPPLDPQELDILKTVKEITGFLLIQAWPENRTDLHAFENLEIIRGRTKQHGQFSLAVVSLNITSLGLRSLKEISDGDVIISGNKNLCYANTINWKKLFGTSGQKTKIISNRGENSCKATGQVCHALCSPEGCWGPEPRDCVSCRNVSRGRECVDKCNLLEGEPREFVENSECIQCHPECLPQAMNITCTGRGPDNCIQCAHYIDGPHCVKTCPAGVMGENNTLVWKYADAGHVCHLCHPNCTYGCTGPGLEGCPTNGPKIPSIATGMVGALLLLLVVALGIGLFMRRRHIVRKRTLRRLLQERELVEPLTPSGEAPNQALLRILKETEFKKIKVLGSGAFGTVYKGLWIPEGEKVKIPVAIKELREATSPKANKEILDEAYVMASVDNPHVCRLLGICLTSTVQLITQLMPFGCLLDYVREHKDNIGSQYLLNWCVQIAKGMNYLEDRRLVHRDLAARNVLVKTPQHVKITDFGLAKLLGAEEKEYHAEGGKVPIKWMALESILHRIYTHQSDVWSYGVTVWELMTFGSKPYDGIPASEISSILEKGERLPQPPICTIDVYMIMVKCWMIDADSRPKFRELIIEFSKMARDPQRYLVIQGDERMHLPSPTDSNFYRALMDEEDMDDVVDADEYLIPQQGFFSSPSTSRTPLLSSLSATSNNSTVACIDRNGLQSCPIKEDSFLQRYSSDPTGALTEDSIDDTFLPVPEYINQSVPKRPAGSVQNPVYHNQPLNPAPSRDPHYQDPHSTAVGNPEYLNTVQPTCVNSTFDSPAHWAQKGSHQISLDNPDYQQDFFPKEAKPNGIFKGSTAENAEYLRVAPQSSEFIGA

For the compound `C[C@]12C(=O)N(CCCCCO)[C@@H]3C(=O)N(c4ccc(Cl)cc4)CC=CC31O[C@@H]1/C=C\CCCOC(=O)C12` (stereo not given in full), the composite z-score was 0.677 in experiment [1]; -0.131 in experiment [2]; 0.557 in experiment [3]; -1.21 in experiment [5]; -1.82 in experiment [6]; -1.22 in experiment [7]. The composite z-score in experiment [8] was -0.934; in experiment [9], -1.19; in [10], -0.0839. Further, in experiment [4], the z-score is -0.0628 (inactive).
As to `COCCOC(=O)N1C(=O)[C@@]2(c3cc(C#Cc4ccc(OC)cc4)ccc31)[C@H](C(=O)N1CCc3cc(OC)c(OC)cc3C1)[C@H]1C(=O)O[C@H](c3ccccc3)[C@H](c3ccccc3)N1[C@@H]2c1ccc(OCCO)cc1`, the composite z-score was -0.352 in experiment [1]; 0.218 in experiment [2]; -0.0585 in experiment [3]; 0.705 in [5]; 1.03 in experiment [6]; 0.595 in [7]. Besides, the composite z-score is 0.997 in experiment [8], 0.588 in experiment [9] and 0.115 in experiment [10]. The z-score in experiment [4] was -0.32 (inactive).
As to `CC(C)NC(=O)[C@@]1(Cc2ccccc2I)c2ccccc2C(=O)N(Cc2ccccc2C(F)(F)F)[C@H]1c1ccc(CO)cc1`, the composite z-score was 1.75 in [1]; 0.474 in experiment [2]; 0.594 in [3]; 0.157 in experiment [5]; 0.182 in experiment [6]; -0.251 in [7]. The results for the composite z-score in [8], in [9] and in experiment [10] were 0.0273, -0.467 and 0.299, respectively. The z-score in [4] is 0.4 (inactive).
Turning to `COCCCNC(=O)[C@@]1(Cc2ccccc2CN=[N+]=[N-])N=C(c2ccc(OCCCO)cc2)O[C@H]1c1ccccc1N=[N+]=[N-]`, the composite z-score in experiment [1] amounted to 1.61; in experiment [2], 1.05; in experiment [3] it was 1.28; in experiment [5], 1.35; in experiment [6], 1.22; in experiment [7] it was 0.15. For the same compound, the composite z-score in [8] turned out to be 0.706; in experiment [9], 0.0902; in experiment [10], 0.542. In experiment [4], the z-score is -1.26 (inactive).
Consider `Cc1cc(C)c(C(O)C2C=CC3C(=O)N(c4ccccc4)C(=O)C3N2Nc2ccc([N+](=O)[O-])cc2)c(C)c1` (stereo not given), for which the composite z-score in experiment [1] was 1.55; in [2], 0.74; in [3], 0.911; in experiment [5], 0.693; in experiment [6], 1.3; in experiment [7], 0.326. The composite z-score was determined as 1.45 in [8], 0.275 in experiment [9] and 0.471 in experiment [10]. The z-score in [4] was 0.311 (inactive).
In the case of `O=C1OCC=C[C@H]2OC34C=CCN(CCN5CCOCC5)C(=O)[C@H]3N(CCCCCO)C(=O)[C@@H]4[C@@H]12` (stereo not given in full), the composite z-score was 1.35 in [1]; -0.284 in [2]; -0.227 in [3]; -0.736 in experiment [5]; -0.0692 in experiment [6]; -0.411 in [7]. The composite z-score in experiment [8] was -0.412; in experiment [9], -0.24; in experiment [10], 0.77. The z-score in experiment [4] was 0.636 (inactive).
Turning to `[N-]=[N+]=NCc1ccccc1C[C@@]1(C(=O)NCCN2CCOCC2)N=C(c2ccc(OCCCO)cc2)O[C@@H]1c1ccccc1CN=[N+]=[N-]`, the composite z-score in experiment [1] amounted to 0.668; in experiment [2], 0.914; in experiment [3] it was 0.491; in experiment [5] it was 1.15; in [6], 0.602; in experiment [7] it was 0.244. Besides, the composite z-score in experiment [8] was determined as 1.29; in experiment [9] it was 0.855; in [10], 0.817. Also, the z-score in experiment [4] is 0.139 (inactive).
As to `CCCCC(O)C1C=CC2C(=O)N(Cc3ccccc3)C(=O)C2N1n1cnnc1` (stereo not given), the composite z-score in experiment [1] was 0.769; in experiment [2] it was -0.0884; in experiment [3] it was 0.213; in experiment [5], 0.303; in experiment [6], 0.144; in [7], 0.188. Further, the composite z-score in experiment [8] stood at 0.412; in experiment [9] it was 0.178; in [10] it was 1.05. In experiment [4], the z-score is -0.75 (inactive).
As for `CC(C)N1C(=O)c2ccccc2[C@](C)(C(=O)O)[C@@H]1c1ccc(CO)cc1`, the composite z-score in [1] was 0.738; in experiment [2], 0.326; in [3] it was 0.855; in experiment [5] it was -0.756; in [6], -1.23; in experiment [7], -1.35. For the same compound, the results for the composite z-score in [8], in experiment [9] and in experiment [10] were -0.638, -1.06 and 0.532, respectively. Further, the z-score in experiment [4] was 0.591 (inactive).
For the compound `COC(=O)[C@@]1(Cc2ccc(OC)cc2)[C@H]2c3cc(C(=O)N(C)C)n(Cc4cc(F)c(F)c(F)c4)c3C[C@H]2CN1C(=O)c1ccccc1`, the composite z-score in [1] turned out to be 0.85; in [2] it was 1.59; in experiment [3] it was 1.03; in experiment [5], 0.519; in experiment [6], 1.02; in [7] it was 0.261. Moreover, the composite z-score in experiment [8] is 0.745; in experiment [9], -0.958; in [10], 0.882. For the same compound, the z-score in experiment [4] is -2.2 (inactive).
On to `C[N+](C)(C)CCCC[C@@H]1NC(=O)[C@@H]2C[C@H](C(=O)O)[C@H](c3cccc(OCCO)c3)N2C1=O`, for which the composite z-score in [1] was 1.53; in experiment [2], -0.066; in experiment [3] it was 0.667; in experiment [5] it was 0.11; in experiment [6] it was -0.144; in experiment [7], -0.188. In addition, the composite z-score in experiment [8] was -0.492; in experiment [9] it was 0.503; in [10] it was 0.146. For the same compound, the z-score in experiment [4] is -0.11 (inactive).
Turning to `OCCCC1=CC(c2cccs2)N(Cc2cccc(OC(F)(F)F)c2)CC1` (stereo not given), the composite z-score was 1.32 in experiment [1]; -0.14 in experiment [2]; -0.138 in experiment [3]; -0.566 in experiment [5]; -0.729 in [6]; -0.547 in experiment [7]. The composite z-score in experiment [8] was -0.537; in experiment [9] it was -0.015; in experiment [10], 0.756. Further, the z-score in experiment [4] was -0.733 (inactive).
For the compound `CC1=C2[C@@H](CCc3ccccc3)OB(O)C[C@@H]2[C@@H]2C(=O)C=CC(=O)[C@@H]2C1`, the composite z-score was 0.338 in experiment [1]; -0.102 in experiment [2]; -0.48 in experiment [3]; 1.28 in [5]; 0.612 in experiment [6]; 0.309 in experiment [7]. Also, the composite z-score in experiment [8] was found to be 0.853; in experiment [9], 0.636; in experiment [10] it was 0.729. Besides, the z-score in experiment [4] is 3.33 (inactive).
